# Laboratory results: PubChem BioAssay (NCI)
# Compounds without any hit were thinned out: in the full panel of roughly 83,000, 20% have a hit.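 Single-dose data. Exposure time 48 hours. Values below 10 considered active.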 Values without a mark were called inactive. Calls of active or inactive are those of the source.
# What was measured:
# Assay in all cases: NCI-60 one-dose screen, 48 h (100 = growth as untreated, 0 = no growth, -100 = all killed)
# [1] = system: SN12C renal; conditions: 10 µM
# [2] = system: UO-31 renal; conditions: 10 µM
# [3] = system: TK-10 renal; conditions: 10 µM unless noted
# [4] = system: ACHN renal; conditions: 10 µM
# [5] = system: CAKI-1 renal; conditions: 10 µM
# [6] = system: MOLT-4 leukemia; conditions: 10 µM
# [7] = system: A498 renal; conditions: 10 µM
# [8] = system: CCRF-CEM leukemia; conditions: 10 µM
Structure (SMILES),growth [1] [%],growth [2] [%],growth [3] [%],growth [4] [%],growth [5],growth [6] [%],growth [7],growth [8] [%]
COc1cc(/C=C/C(=O)c2ccccc2)cc(OC)c1OC,53.3,49.7,112,51.1,-23.3% (active),28.8,–,–
O=C(NCCNC(=O)c1ccc(Cl)cc1Cl)c1ccc(Cl)cc1Cl,87.1,90.9,120,110,84.4%,96.6,104%,–
CC(=O)c1ccc(N=C(C#N)C2=C(O)c3ccccc3C2=O)cc1,103,90.8,129,106,105%,92.1,88.1%,104
S=C1NCc2cncnc2N1,107,88.8,97.8,93,85.5%,95.6,104%,–
COc1ccccc1N1CCN(C(=S)Nc2ccccc2)CC1,100,75.3,95.6,100,–,78.7,–,–
CC(CN1CCCCC1)NC(=O)c1scnc1-c1ccccc1 (stereo not given),106,83.7,98.1,109,87.3%,104,–,–
O=C(Cc1ccc(OCc2ccccc2)cc1)NCc1ccc2c(c1)OCO2,89.9,73.7,77,104,32.5%,55.2,–,–
CCCCCC(C)(CC(=O)O)CC(=O)O,110,97.6,111,103,116%,103,113%,107
C=CC[N+](C)(C)C,101,97,92.7,100,–,94,106%,–
CNC(=O)c1ccccc1CC1(O)c2ccccc2Oc2ccccc21,80.9,57.7,–,54.4,44.8%,38.1,0.171% (active),56.4
N#Cc1ccc(OC(=O)Nc2ccc(Cl)c(Cl)c2)cc1,79.5,60.6,–,50.8,35.8%,79.9,106%,–
COc1cccc(COC(=O)Nc2ccccc2)c1OC,96.9,99.5,107,104,88.5%,100,105%,–
COC(=O)CCCCC1=CCC2C(=O)C=C(O)C2C1 (stereo not given),102,89.9,–,98.9,–,82.7,–,–
COC(=O)Nc1cccc(Cl)c1OC,112,95.6,120,99.8,94.5%,103,61.9%,–
CC(CC(=O)c1ccccc1)c1ccccc1 (stereo not given),107,95.4,90.1,115,106%,103,88.8%,98.4
O=[N+]([O-])c1ccccc1S(=O)c1ccccc1[N+](=O)[O-],99.7,73.4,135,106,61.7%,42,–,–

Structure (SMILES),growth [1] [%],growth [2] [%],growth [3] [%],growth [4] [%],growth [5],growth [6] [%],growth [7],growth [8] [%]
O=C(O)CCC(=O)OC(C1CO1)C(OC(=O)CCC(=O)O)C1CO1 (stereo not given),109,85.3,93.2,101,106%,99.8,80.5%,101
COc1ccc(/C(C#N)=C2C=C/C(=N/O)c3ccccc3\2)cc1,23.7,31.1,54.5,22.6,25.5%,19.2,-8.12% (active),–
O=C(O)/C=C/C(=O)NCc1ccccc1,108,90.9,–,97.9,102%,101,109%,–
CCCCCCCCCCC1CO1 (stereo not given),102,82.2,112,109,104%,105,108%,97.2
CC(=O)c1ccc2c(ccc3ccccc32)c1,102,100,–,110,107%,93,92.8%,86.2
CC(C(=O)O)(C1CCCCC1)C1(O)CCCCC1 (stereo not given),100,84.9,91.1,107,96.7%,94.3,–,–
C[C@@H](c1ccccc1)[C@@H](C(=O)O)c1ccccc1,98.1,91.2,–,96.4,99.1%,102,96.7%,98.9
C=CCCCCCCCCCOC(C)=O,98.8,92.4,91.5,110,104%,103,111%,101
CC(=O)Cc1ccc(-c2ccccc2)cc1,86.3,84.8,101,108,104%,117,89%,102
N#CCCc1ccc(O)cc1,107,90.5,113,99.9,95.4%,98.5,104%,–
Cc1cc(=O)n(-c2ccc(F)cc2)[nH]1,104,83.3,136,96,98.9%,99.7,99.7%,–
COc1cc(CCN=Cc2ccccc2O)c([N+](=O)[O-])cc1OC,103,79.3,–,96.7,86.6%,96.1,119%,–
O=C(Nc1ccccc1)OCCc1ccccc1,95.3,103,95.2,104,88.5%,101,–,–
O=S(=O)(O)c1cc(O)c2c(N=Cc3ccccc3O)c(S(=O)(=O)O)ccc2c1,109,73.2,118,101,96.2%,99.2,107%,–
CSC(=N\N=C\c1ccc(N(C)C)cc1)/N=C/N(C)C,108,101,131,101,104%,101,97%,–
COc1ccc(C(=O)C(Br)C(Br)C(=O)O)cc1 (stereo not given),98.6,102,–,101,112%,105,101%,–
